KLF5 inhibitor: suppresses KLF5 promoter-driven expression | AID 1700 | 290,000 compounds, 0.23% hits | DLD-1 KLF5 promoter-luciferase reporter, luminescence | inhibition, % at 5 µM;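 active = inhibition above a per-plate limit of that plate's mean compound inhibition plus 3 SD, cut at about 60% in these data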;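 note: higher means less KLF5 promoter-driven luciferase light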
Jurkat NFkB inh: lowers PMA/ionomycin-induced NF-kB signal in Jurkat cells. AID 435003. PMA/ionomycin-induced NF-kB luciferase reporter, luminescence. inhibition, % at 4 µM. 330,000 compounds, 0.53% hits; in the data active = inhibition above about 50%
Mdm2-MdmX inh: human Mdm2/MdmX binding inhibition; O15151+Q00987; SaOS-2 split-luciferase Mdm2/MdmX complementation, luminescence; inhibition, % at 8 µM; 330,000 compounds, 3% hits; AID 485346;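 active = inhibition of at least 50% at 8 µM in the primary screen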
Target sequence (O15151 whole entry, looked up): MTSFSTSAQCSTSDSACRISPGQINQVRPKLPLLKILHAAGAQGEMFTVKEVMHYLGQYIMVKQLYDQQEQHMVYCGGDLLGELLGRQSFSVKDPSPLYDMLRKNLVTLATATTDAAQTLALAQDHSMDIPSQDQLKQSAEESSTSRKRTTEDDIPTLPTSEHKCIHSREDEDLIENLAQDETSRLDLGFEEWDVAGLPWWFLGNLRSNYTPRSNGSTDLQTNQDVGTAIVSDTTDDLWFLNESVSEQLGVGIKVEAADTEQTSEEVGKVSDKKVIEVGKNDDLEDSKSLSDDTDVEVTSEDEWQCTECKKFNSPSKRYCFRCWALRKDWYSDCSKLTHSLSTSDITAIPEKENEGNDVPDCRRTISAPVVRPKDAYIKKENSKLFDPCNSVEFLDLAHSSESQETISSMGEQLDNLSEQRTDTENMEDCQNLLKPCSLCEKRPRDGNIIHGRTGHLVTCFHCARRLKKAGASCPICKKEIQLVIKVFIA
Target sequence (Q00987 whole entry, looked up): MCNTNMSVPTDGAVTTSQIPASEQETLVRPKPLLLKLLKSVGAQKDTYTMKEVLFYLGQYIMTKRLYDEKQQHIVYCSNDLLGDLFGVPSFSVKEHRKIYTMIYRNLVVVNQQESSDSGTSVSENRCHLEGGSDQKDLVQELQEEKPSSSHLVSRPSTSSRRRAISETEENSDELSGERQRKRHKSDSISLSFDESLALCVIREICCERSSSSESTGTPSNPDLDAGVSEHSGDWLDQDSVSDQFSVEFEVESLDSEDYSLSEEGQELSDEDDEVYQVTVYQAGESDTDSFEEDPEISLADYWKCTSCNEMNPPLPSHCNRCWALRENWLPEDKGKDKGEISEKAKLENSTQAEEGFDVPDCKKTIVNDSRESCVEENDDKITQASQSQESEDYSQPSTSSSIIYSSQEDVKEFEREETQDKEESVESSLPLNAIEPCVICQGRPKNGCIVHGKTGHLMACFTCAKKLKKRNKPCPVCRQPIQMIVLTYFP
aSyn UTR inh: 5' untranslated region of α-synuclein, MLPCN primary screen; inhibition, % (tested at 7.5 µM); alpha-synuclein 5'UTR reporter, inhibitor activity; AID 1813; 300,000 compounds, 0.82% hits; in the data active = inhibition above about 60%; inconclusive = no clear call, values can overlap the other calls;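 note: H4 neuroglioblastoma cells stably carrying SNCA 5'UTR luciferase fusion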
697 NFkB inh: inhibitors of the PMA/ionomycin-induced NF-kB reporter in 697 B cells | 697 B-cell NF-kB luciferase reporter, 16 h | inhibition, % at 4 µM | 330,000 compounds, 0.33% hits | AID 435022; in the data active = inhibition above about 35%
Gli-Sufu block: blocks Gli-Sufu signaling in a luciferase reporter | 340,000 compounds, 0.74% hits | Sufu-KO-LIGHT fibroblasts, Gli luciferase reporter luminescence | inhibition, % at 5 µM;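 active = inhibition above about 55%, limit read from the data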
Mdm2-MdmX conf: confirmation of human Mdm2/MdmX interaction inhibitors. 10,000 compounds, 55% hits. inhibition, % at 8 µM. Mdm2-MdmX binding, luminescent assay. shares compounds with Mdm2-MdmX inh; in the data active = inhibition above about 40%
FLuc counter: inhibits full-length luciferase, flagging false Mdm2/MdmX hits; SaOS-2 full-length luciferase counterscreen, luminescence; inhibition, % at 8 µM; shares compounds with Mdm2-MdmX inh; 6,200 compounds, 77% hits;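 active = mean inhibition at 8 µM reaching about 37%, which flags the compound as non-specific, limit read from the data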;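 note: p53-null SaOS-2 cells with luciferase driven by a doxycycline-inducible promoter; compound on cells about two nights before reading with doxycycline added after day one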
Numbers stand for hits; – = inactive; ? = inconclusive; · = no result given. Rows were chosen to be rich in hits. Some 4.1% of all compounds tested hit in one or more screens of this group.

SMILES | KLF5 inhibitor | Jurkat NFkB inh | Mdm2-MdmX inh | aSyn UTR inh | 697 NFkB inh | Gli-Sufu block | Mdm2-MdmX conf | others
O=C(Nc1cccnc1)c1ccc([N+](=O)[O-])s1 | · | – | 52.4 | · | – | – | –
O=C1/C(=C\c2cccc(O)c2O)SC(=S)N1Cc1ccccc1 | – | – | 72 | – | – | – | 57 | FLuc counter=–
Cc1ccc(Sc2nc(-c3ccccc3)nnc2C(F)(F)F)cc1 | – | – | 54 | – | – | – | –
CC(C)(C)OC(=O)[C@H](Cc1ccccc1)NC(=O)c1nc[nH]c1C(=O)N[C@@H](Cc1ccccc1)C(=O)OC(C)(C)C | · | – | 86 | – | – | – | –
COC(=O)c1sc2nc(SCC(=O)N(C)c3ccccc3)n(N)c(=O)c2c1C | – | – | 56 | – | – | – | –
Cc1[nH]nc2c1C(c1cccs1)C(C#N)=C(N)O2 (stereo not given) | – | – | – | – | – | – | ·
O=C1CCCC2=C1C(c1ccc(O)cc1)c1c(ccc3ccccc13)N2 (stereo not given) | – | – | – | – | – | – | ·
COC(=O)C1=C(C(=O)OC)[C@@H]2N(Cc3ccccc3)c3ccccc3[C@@]23C[C@@H](C(=O)OC)N(C(=O)COCc2ccccc2)C3=N1 | · | – | 63 | – | – | – | –
COc1ccc2nc(NC(=O)c3cccc(-c4cc5ccccc5oc4=O)c3)sc2c1 | – | – | 78 | – | – | – | 64 | FLuc counter=120
N#Cc1c(N)nc(Sc2ccc(Cl)cc2)c(C#N)c1-c1ccccc1Cl | – | – | 79.6 | – | – | – | 48.0 | FLuc counter=50.8
Cc1cc(C)c(S(=O)(=O)NCC2CCC(C(=O)NCCCN3CCC(C)CC3)CC2)c(C)c1 (stereo not given) | – | – | 51 | – | – | – | –
O=C(CCC(=O)N1CCSc2ccccc21)NC1CCCCC1 | – | – | – | – | – | – | ·
Cc1ccc(-n2nnnc2-c2nc3ccccc3s2)cc1 | – | – | – | – | – | – | ·
CCCN(CC(=O)Nc1ccccc1C)C(=O)CCl | – | – | 95 | – | – | – | 97 | FLuc counter=49
O=C(NCCc1csc(-c2cccnc2)n1)c1ccccc1Br | – | – | – | – | – | – | ·
O=C(c1ccccc1)N1CCN(C2CCCCCC2)CC1 | – | – | – | – | – | – | ·
OC(CNCc1ccncc1)c1ccccc1 (stereo not given) | – | – | – | – | – | – | ·
CCOC(=O)c1ccccc1NC(=O)COC(=O)c1cc([N+](=O)[O-])ccc1N1CCOCC1 | · | – | – | – | – | – | ·
CN1CCN(C(=O)c2cnn3c2NC(c2ccccc2)CC3C(F)(F)F)CC1 (stereo not given) | – | – | – | – | – | – | ·
Cc1c(CN(C)C)c2c(n1Cc1ccccc1)C(=O)c1ccc(Br)cc1-2 | – | – | 77 | – | – | – | 61 | FLuc counter=–
COc1cccc(NC(=S)N(CCCN2CCCC2)Cc2cccn2Cc2ccc(Cl)cc2)c1 | – | – | 56.4 | – | – | – | –
O=[N+]([O-])c1cccc(/C=C/c2nc[nH]c2[N+](=O)[O-])c1 | – | – | – | – | – | – | ·
CCOC(=O)c1c(C)sc2c1N(C(=O)CCl)c1cc(Cl)ccc1S2 | – | – | 100.3 | – | – | – | 77.4 | FLuc counter=46.6
C=CC#CC1(O)CC(C)N(C)CC1C (stereo not given) | – | – | – | – | – | – | ·
COC(=O)c1ccc(C2c3c(n[nH]c3C)C(=O)N2c2ccc(C)cc2)cc1 (stereo not given) | – | – | 74 | – | – | – | 47 | FLuc counter=43
SMILES | KLF5 inhibitor | Jurkat NFkB inh | Mdm2-MdmX inh | aSyn UTR inh | 697 NFkB inh | Gli-Sufu block | Mdm2-MdmX conf | others
COC(=O)Cn1c(=NC(=O)c2sc3ccccc3c2Cl)sc2cc(S(N)(=O)=O)ccc21 | – | – | 64 | – | – | – | – | FLuc counter=52
O=C(Nc1nccs1)c1cccc(N2C(=O)c3cccc4c([N+](=O)[O-])ccc(c34)C2=O)c1 | – | – | 87 | – | – | – | –
N#Cc1ncc(-c2ccc3c(c2)OCCOCCOCCOCCOCCO3)nc1C#N | – | – | 71 | – | – | – | 61 | FLuc counter=–
COC(CNC(=O)c1ccc2c(c1)ncn2C1CCCCCC1)OC | – | – | – | – | – | – | ·
COc1ccc(-n2nnnc2S(=O)(=O)Cc2ccc(C(=O)O)cc2)cc1 | – | – | – | – | – | – | ·
CCS(=O)(=O)c1ccc(N=Nc2ccc(O)c3ncccc23)c(OC)c1 | – | – | 75 | 78 | – | – | 69 | FLuc counter=–
CCOC(=O)c1c(-c2ccc(C)o2)csc1NC(=O)COC(=O)c1ccc(NC(N)=O)cc1 | – | – | 69 | – | – | – | –
CCOC(=O)c1c(C)[nH]c(C(=O)COC(=O)c2ccccc2NC(=O)c2ccco2)c1C | – | – | 63 | – | – | – | –
Cn1cc(CN(CCCN2CCOCC2)C(=S)Nc2cccc(Cl)c2)c2ccccc21 | – | – | – | – | – | – | ·
COc1ccc(C(=O)Nc2cc(C)c3c(=O)oc4ccccc4c3n2)cc1 | – | – | 74 | – | – | – | –
Nc1nc(NCc2ccccc2)nc(NCc2ccccc2)c1[N+](=O)[O-] | – | – | – | – | – | – | ·
CCN(C(=O)COC(=O)/C=C/c1cccc([N+](=O)[O-])c1)c1ccccc1 | – | – | – | – | – | – | ·
O=C(CCN1C(=O)/C(=C/c2ccccc2Cl)SC1=S)NN1CCOCC1 | – | – | – | – | – | – | ·
CCOC(=O)c1ccc(NC(=S)N(CCN(C)C)Cc2cccs2)cc1 | – | – | 75.8 | ? | – | – | 46.3 | FLuc counter=60.6
O=C(CCCN1C(=O)/C(=C/c2ccccc2)SC1=S)Nc1cccc(O)c1 | – | – | 100 | – | – | – | 93 | FLuc counter=58
CCOC(=O)c1cnc(-n2nc(C)cc2C)nc1NC1CCCC1 | – | – | 76 | – | – | – | 42 | FLuc counter=43
Cc1cc(NC(=O)c2ccc3c(c2)OCCO3)ccc1NC(=O)c1cc2ccccc2o1 | – | – | – | – | – | – | ·
COCCNC(=O)CN(Cc1ccc(F)cc1)C(=O)CCC(=O)Nc1nccs1 | – | – | – | – | – | – | ·
O=c1cc(-c2ccccc2Cl)oc2c(NS(=O)(=O)c3cc(Cl)cc(Cl)c3O)ccc(O)c12 | – | – | 98 | – | – | – | 83 | FLuc counter=43
COCCCNC(=O)CSc1nc2ccccc2c(=O)n1CCc1ccc(S(N)(=O)=O)cc1 | – | – | – | – | – | – | ·
